Consider 35 compounds from PubChem BioAssay.

In this assay the target is Fibroblast growth factor 2 (Homo sapiens) (UniProt P09038). As to the kind of experiment: basic fibroblast growth factor binding to printed compounds – biochemical, small-molecule microarray, 635/667 nm fluorescence, primary screen (AID 1133). The settings on record: FGF2, fluorescence 635/667, higher = more signal.
Chain of Fibroblast growth factor 2 (Homo sapiens) (P09038 whole entry, looked up): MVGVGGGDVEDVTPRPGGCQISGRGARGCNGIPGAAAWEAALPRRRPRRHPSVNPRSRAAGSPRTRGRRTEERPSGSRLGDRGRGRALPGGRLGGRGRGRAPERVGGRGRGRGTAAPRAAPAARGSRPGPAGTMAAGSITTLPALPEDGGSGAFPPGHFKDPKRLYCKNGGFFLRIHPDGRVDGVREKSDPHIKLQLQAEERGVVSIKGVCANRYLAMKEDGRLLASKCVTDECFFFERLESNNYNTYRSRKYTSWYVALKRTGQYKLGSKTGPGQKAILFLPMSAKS
For `CC[C@H]1C2=C3C(CC[C@H]4C(OCc5ccc(F)cc5C(F)(F)F)OC[C@](C)([C@@H]34)N(C(=O)OC(C)(C)C)C2)C(COC)C1COC` (stereo not given in full), the composite z-score is -0.758. In the case of `CC(C)N1C(=O)C[C@@](C(=O)NCCCN(C)C)(c2ccc([N+](=O)[O-])cc2)[C@H]1c1ccc(CO)cc1` it was 0.875; in that of `NC(=O)NCC#Cc1ccc2c(c1)[C@]1(C(=O)N2)[C@H](C(=O)NC[C@H](O)c2ccccc2)[C@H]2C(=O)O[C@H](c3ccccc3)[C@H](c3ccccc3)N2[C@@H]1c1ccc(OCCO)cc1`, 0.177; in that of `Cc1ccccc1C(O)C1C=CC2C(=O)N(C)C(=O)C2N1N(c1ccccc1)c1ccccc1` (stereo not given), -0.0234. For `C=CCC(OC(C)=O)[C@@H]1[C@@H](N(Cc2cc3ccccc3o2)C(=O)c2ccc(C)cc2)c2cc(OCCCO)ccc2N1C(=O)Cc1ccc(OC)cc1` (stereo not given in full), the composite z-score worked out at 0.158.

In the case of `COC(=O)C1=CC(CCCO)=CC(C2CC2)N(C)C=C1C(=O)OC` (stereo not given), the composite z-score was -0.539. The same measure for `COc1cc2c(cc1OC)CN(C(=O)[C@@H]1[C@H]3C(=O)O[C@H](c4ccccc4)[C@H](c4ccccc4)N3[C@H](c3ccc(OCCO)cc3)[C@@]13C(=O)Nc1ccc(C#CC4(O)CCCCCC4)cc13)CC2`: 1.13; for `COc1cc(OC)c(C(O)C2C=CC3C(=O)N(c4ccccc4)C(=O)C3N2Nc2ccccc2)cc1Br` (stereo not given): -0.179. For the compound `COc1ccc([Si](C)(C)[C@@H]2[C@@H](CC(=O)N(CCO)Cc3ccccc3)O[C@]3(C(=O)N(Cc4cccc(N5C(=O)c6cccc7cccc5c67)c4)c4ccccc43)[C@H]2C)cc1`, the composite z-score was determined as 1.72. The same measure for `COC(=O)c1c2oc(c1C(=O)OC)C(=O)N(C)Cc1cn(nn1)C[C@H](Cc1ccccc1)NC(=O)N[C@H](CO)CC2`: -0.438; for `O=C(CS)NCCCCCCNC(=O)[C@H]1C[C@H]2C(=O)N[C@@H](Cc3ccccc3)C(=O)N2[C@H]1c1ccc(O)cc1`: 1.62.

`O=C1C2C=CC(C(O)c3ccccc3)N(Nc3ccccc3F)C2C(=O)N1c1ccccc1` (stereo not given): the composite z-score is -0.248. For the compound `CC(C)(C)N1CC=CC23O[C@@H]4C=CCOC(=O)[C@@H]4[C@H]2C(=O)N(CCCCCCO)[C@@H]3C1=O` (stereo not given in full), the composite z-score was -0.877. The compound `CCCCO[C@H]1C[C@H]2C(I)=C[C@@H]1C(=O)[C@]21CO1` displayed a composite z-score of 0.129. In the case of `C=CCOC(=O)[C@H]1[C@@H]2C(=O)O[C@@H](c3ccccc3)[C@@H](c3ccccc3)N2[C@@H](c2ccc(OCCOC(=O)[C@@H]3C[C@@H]4C(=O)N5CCC[C@H]5C(=O)N4[C@@H]3c3ccc(O)cc3)cc2)[C@]12C(=O)Nc1ccc(I)cc12` it was 1.16; in that of `C=CCOC(=O)[C@H]1[C@@H]2C(=O)O[C@@H](c3ccccc3)[C@@H](c3ccccc3)N2[C@@H](c2ccc(OCCOC(=O)[C@H]3C[C@H]4C(=O)N[C@@H](CCCCNC(C)=O)C(=O)N4[C@H]3c3ccc(O)cc3)cc2)[C@]12C(=O)Nc1ccccc12`, 1.63; in that of `CCOc1cc(C(O)C2C=CC3C(=O)N(C)C(=O)C3N2Nc2ccccc2)ccc1O` (stereo not given), -0.153.

`C#CCN([C@@H](Cc1ccc(O)cc1)C(=O)OC)[C@@H](/C=C/C1CC1)[C@H](O)Cc1ccccc1` returned a composite z-score of -0.0354. In the case of `O=c1n(-c2ccccc2)c(=O)n2n1CC(COc1ccccc1)=C([C@H](O)CCc1ccccc1)[C@@H]2CO` it was 1.14; in that of `CC(=O)NCCCC[C@@H]1NC(=O)[C@H]2C[C@@H](C(=O)NCCCC[N+](C)(C)C)[C@@H](c3cccc(OCCO)c3)N2C1=O`, 1.85; in that of `CN1C(=O)C2C=CC(C(O)c3ccccn3)N(N(c3ccccc3)c3ccccc3)C2C1=O` (stereo not given), 0.397.

Turning to `C[N+](C)(C)CCCCCCNC(=O)[C@H]1C[C@H]2C(=O)NCC(=O)N2[C@H]1c1ccc(O)cc1`, the composite z-score came to 1.67.

As to `CCCC[C@@H]1C[C@H]1[C@@H](NC(=O)c1cccs1)c1ccc(C(F)(F)F)cc1`, the composite z-score is -0.38. In the case of `COc1ccc(CCN2C(=O)[C@@]3(Cc4ccccc42)c2ccccc2C(=O)N(Cc2ccccc2OC)[C@H]3c2ccc(CO)cc2)cc1` it was -0.832; in that of `C[C@@H]1NC(=O)[C@@]23C(=O)N[C@@H](Cc4ccccc4)C2[C@H](C)[C@@]2(C)O[C@H]2C3/C=C/C/C=C\CNC(=O)[C@@H]2CCCN2C1=O` (stereo not given in full), -0.197; in that of `C=C(/C(=C/C[C@H](OC(C)=O)c1cccc(OCCO)c1)c1cnc2ccccc2c1)C(C)C`, 0.429. The same measure for `[N-]=[N+]=NCc1ccccc1[C@H]1OC(c2ccc(OCCCO)cc2)=N[C@@]1(CCS(=O)(=O)c1ccccc1)C(=O)NCC(O)CO` (stereo not given in full): 0.877. The same measure for `Cc1cc(C)cc(N2C(=O)CSC2c2cccc([N+](=O)[O-])c2)c1` (stereo not given): 0.963. The compound `COCCOC(=O)N1C(=O)[C@@]2(c3cc(C#CC4(O)CCCCCC4)ccc31)[C@H](c1ccc(O)cc1)N1[C@H](c3ccccc3)[C@H](c3ccccc3)OC(=O)[C@H]1[C@@H]2C(=O)NC[C@H](O)c1ccccc1` showed a composite z-score of 1.64.

For the compound `COC(=O)c1cn(C[C@@H](Cc2ccccc2)NC(=O)N[C@H](CO)CCc2oc(C(C)=O)c(C(=O)OC)c2C(=O)OC)nn1`, the composite z-score worked out at 0.86. The same measure for `COC(=O)[C@@]1(Cc2ccccc2)[C@H]2c3cc(C(=O)N(C)C)n(Cc4c(CO)[nH]cc(C)c4=O)c3C[C@H]2CN1C(=O)c1ccccc1`: -0.615; for `CC(=O)NCCCC[C@@H]1NC(=O)[C@@H]2C[C@H](C(=O)NCCCC[N+](C)(C)C)[C@H](c3ccc(O)cc3)N2C1=O`: 1.73. In turn, `COc1ccc([Si](C)(C)[C@@H]2[C@@H](CC(=O)N3Cc4ccccc4C[C@H]3CO)O[C@]3(C(=O)N(C)c4ccccc43)[C@H]2C)cc1` had a composite z-score of 1.68. In turn, `COCCOC(=O)N1C(=O)[C@@]2(c3cc(C#CC4=CCCCC4)ccc31)[C@H](C(N)=O)[C@H]1C(=O)O[C@H](c3ccccc3)[C@H](c3ccccc3)N1[C@@H]2c1ccccc1OCCO` yielded a composite z-score of 1.42. Turning to `COC(=O)[C@@]1(Cc2ccc(OC)cc2)[C@@H]2C(=CC(=O)[C@H]2CC(=O)C(=O)N(C)C)CN1C(=O)c1ccccc1`, the composite z-score was -0.139.
